Our source for the residual activity values is ChEMBL document CHEMBL2218924, “A broad activity screen in support of a chemogenomic map for kinase signalling research and drug discovery” (Biochem J, 2013).

For one test, the target named is T1, Serine/threonine-protein kinase 4 (Homo sapiens) (UniProt Q13043).
T1 sequence (whole entry): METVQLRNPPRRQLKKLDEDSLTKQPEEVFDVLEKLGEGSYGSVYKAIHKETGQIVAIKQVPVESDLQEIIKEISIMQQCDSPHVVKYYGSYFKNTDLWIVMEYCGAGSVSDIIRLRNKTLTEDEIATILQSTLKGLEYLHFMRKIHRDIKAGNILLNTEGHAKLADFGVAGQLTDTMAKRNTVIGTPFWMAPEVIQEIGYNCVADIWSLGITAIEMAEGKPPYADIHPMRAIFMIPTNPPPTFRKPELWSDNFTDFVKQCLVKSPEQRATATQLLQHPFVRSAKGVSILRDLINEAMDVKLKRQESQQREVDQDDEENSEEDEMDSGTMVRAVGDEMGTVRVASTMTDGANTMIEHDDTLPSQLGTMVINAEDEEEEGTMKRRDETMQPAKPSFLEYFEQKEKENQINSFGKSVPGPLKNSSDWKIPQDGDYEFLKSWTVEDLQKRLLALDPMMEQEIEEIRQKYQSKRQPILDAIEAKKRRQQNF
The note with it: at 1 µM.
One may read the residual activity as the signal under treatment as a percentage of the control signal. As to `Cn1c2ccccc2c2c3c(c4c5ccccc5n(CCC#N)c4c21)CNC3=O`, the residual activity turned out to be 1%.

Take `Nc1ncnc2c1cnn2-c1ccccc1`: the residual activity is 97%.

On to `O=C1Cc2c([nH]c3ccc([N+](=O)[O-])cc23)-c2ccccc2N1`, for which the residual activity was found to be 33%.

Regarding `O=c1cc(N2CCOCC2)oc2c1ccc1ccccc12`, the residual activity was determined as 91%.

`Nc1ncnc2c1c(-c1ccc(Oc3ccccc3)cc1)cn2C1CCCC1`: the residual activity is 76%.

Turning to `O=C(NC(NC(=S)Nc1ccc(F)c([N+](=O)[O-])c1)C(Cl)(Cl)Cl)C(c1ccccc1)c1ccccc1` (configuration not stated), the residual activity is 92%.

Take `O=C1NC(=O)C(c2cn(CCCO)c3ncccc23)=C1c1cnccn1`: the residual activity is 77%.

Regarding `O=C(Nc1nc2ccccc2n1CCN1CCOCC1)c1cccc([N+](=O)[O-])c1`, the residual activity was determined as 88%.

`O=C(O)/C=C/c1cc(Br)c(Br)c(Br)c1Br`: the residual activity turned out to be 97%.

`CC(C)(C)n1nc(Cc2cccc3ccccc23)c2c(N)ncnc21`: the residual activity came out at 90%.

`O=C(CCCc1ccc(-c2ccccc2F)cc1)Nc1ccc(O)cc1`: the residual activity stood at 80%.

In the case of `CCN(CC)CCNC(=O)c1c(C)[nH]c(/C=C2\C(=O)Nc3ccc(Cl)cc32)c1C`, the residual activity came out at 12%.

For the compound `CC(C)[C@H](CO)Nc1nc(Nc2cc(N)cc(Cl)c2)c2ncn(C(C)C)c2n1`, the residual activity is 82%.

`O=C1Nc2ccc(Cl)cc2/C1=C/c1cc(Cl)c(O)c(Cl)c1`: the residual activity came out at 41%.

`COc1cc2nccc(Oc3ccc(NC(=S)NC(=O)c4ccccc4C)cc3)c2cc1OC`: the residual activity came out at 81%.

Take `N#C/C(=C1/Nc2ccccc2S1)c1ccnc(NCCc2cccnc2)n1`: the residual activity was 81%.

As to `CC(C)(C)c1nc2c3ccc(F)cc3c3c(=O)[nH]ccc3c2[nH]1`, the residual activity was 8%.

`O=C1Cc2c([nH]c3ccc(Br)cc23)-c2ccccc2N1`: the residual activity amounted to 44%.

For `O=c1cc(N2CCNCC2)oc2c(-c3ccccc3)cccc12`, the residual activity turned out to be 98%.

With `O=C1NC(=O)c2c1c1c3ccccc3[nH]c1n1cncc21`, the residual activity amounted to 40%.

Take `Nc1n[nH]c2nc3ccccc3nc12`: the residual activity is 76%.

On to `NC(=O)c1ccc(-c2nc(-c3ccc4c(c3)OCCO4)c(-c3ccccn3)[nH]2)cc1`, for which the residual activity was 90%.

`NC(=O)Nc1sc(-c2ccc(F)cc2)cc1C(N)=O`: the residual activity worked out at 28%.

Regarding `O=C(c1ccccc1)c1ccc(N2CCOCC2)cc1O`, the residual activity is 111%.

Another test addresses T1, Serine/threonine-protein kinase 4 (Homo sapiens). To be noted: at 10 µM.
As for `Cn1c2ccccc2c2c3c(c4c5ccccc5n(CCC#N)c4c21)CNC3=O`, the residual activity came out at 2%.

Turning to `COc1ccc(COc2ccc(Cc3cnc(N)nc3N)cc2OC)cc1`, the residual activity is 77%.

As for `O=C1Cc2c([nH]c3ccc([N+](=O)[O-])cc23)-c2ccccc2N1`, the residual activity was found to be 30%.

Take `O=c1cc(N2CCOCC2)oc2c1ccc1ccccc12`: the residual activity was determined as 97%.

Consider `Nc1ncnc2c1c(-c1ccc(Oc3ccccc3)cc1)cn2C1CCCC1`, for which the residual activity came to 48%.

In the case of `O=C1NC(=O)C(c2cn(CCCO)c3ncccc23)=C1c1cnccn1`, the residual activity turned out to be 60%.

`O=C(Nc1nc2ccccc2n1CCN1CCOCC1)c1cccc([N+](=O)[O-])c1`: the residual activity amounted to 77%.

On to `O=C(O)/C=C/c1cc(Br)c(Br)c(Br)c1Br`, for which the residual activity stood at 97%.

As for `CC(C)(C)n1nc(Cc2cccc3ccccc23)c2c(N)ncnc21`, the residual activity worked out at 58%.

For the compound `O=C(CCCc1ccc(-c2ccccc2F)cc1)Nc1ccc(O)cc1`, the residual activity turned out to be 107%.

With `CCN(CC)CCNC(=O)c1c(C)[nH]c(/C=C2\C(=O)Nc3ccc(Cl)cc32)c1C`, the residual activity was 5%.

On to `CC(C)[C@H](CO)Nc1nc(Nc2cc(N)cc(Cl)c2)c2ncn(C(C)C)c2n1`, for which the residual activity was found to be 47%.

As to `O=C1Nc2ccc(Cl)cc2/C1=C/c1cc(Cl)c(O)c(Cl)c1`, the residual activity is 12%.

Consider `COc1cc2nccc(Oc3ccc(NC(=S)NC(=O)c4ccccc4C)cc3)c2cc1OC`, for which the residual activity turned out to be 86%.

`N#C/C(=C1/Nc2ccccc2S1)c1ccnc(NCCc2cccnc2)n1`: the residual activity came to 84%.

Consider `CC(C)(C)c1nc2c3ccc(F)cc3c3c(=O)[nH]ccc3c2[nH]1`, for which the residual activity was 10%.

Take `O=C1Cc2c([nH]c3ccc(Br)cc23)-c2ccccc2N1`: the residual activity came out at 35%.

Take `O=c1cc(N2CCNCC2)oc2c(-c3ccccc3)cccc12`: the residual activity is 99%.

For `O=C1NC(=O)c2c1c1c3ccccc3[nH]c1n1cncc21`, the residual activity came to 21%.

In the case of `Nc1n[nH]c2nc3ccccc3nc12`, the residual activity amounted to 94%.

`NC(=O)c1ccc(-c2nc(-c3ccc4c(c3)OCCO4)c(-c3ccccn3)[nH]2)cc1`: the residual activity was 118%.

With `NC(=O)Nc1sc(-c2ccc(F)cc2)cc1C(N)=O`, the residual activity is 10%.

As for `O=C(c1ccccc1)c1ccc(N2CCOCC2)cc1O`, the residual activity worked out at 116%.
